Results with a measured potency or affinity are listed apart. Values without a mark were called inactive.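 Rule for the calls: active = primary screen activator hit with a dose response curve and TRPC4 channel activation at any tested dose; inactive = no activation, no dose response, or not a primary hit.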

For this assay, the target named is Short transient receptor potential channel 4 (Mus musculus) (UniProt Q9QUQ5). Description: calcium entry via TRPC4 opening agents – cell-based, HEK293 TRPC4/mu-opioid, Fluo-4 calcium, dose response (AID 434937). Particulars: HEK293 TRPC4 cells, Fluo-4 calcium fluorescence ratio; series mostly up to 20 µM; activation ratio: at the top concentration.
Sequence of Short transient receptor potential channel 4 (Mus musculus) (Q9QUQ5 whole entry, looked up): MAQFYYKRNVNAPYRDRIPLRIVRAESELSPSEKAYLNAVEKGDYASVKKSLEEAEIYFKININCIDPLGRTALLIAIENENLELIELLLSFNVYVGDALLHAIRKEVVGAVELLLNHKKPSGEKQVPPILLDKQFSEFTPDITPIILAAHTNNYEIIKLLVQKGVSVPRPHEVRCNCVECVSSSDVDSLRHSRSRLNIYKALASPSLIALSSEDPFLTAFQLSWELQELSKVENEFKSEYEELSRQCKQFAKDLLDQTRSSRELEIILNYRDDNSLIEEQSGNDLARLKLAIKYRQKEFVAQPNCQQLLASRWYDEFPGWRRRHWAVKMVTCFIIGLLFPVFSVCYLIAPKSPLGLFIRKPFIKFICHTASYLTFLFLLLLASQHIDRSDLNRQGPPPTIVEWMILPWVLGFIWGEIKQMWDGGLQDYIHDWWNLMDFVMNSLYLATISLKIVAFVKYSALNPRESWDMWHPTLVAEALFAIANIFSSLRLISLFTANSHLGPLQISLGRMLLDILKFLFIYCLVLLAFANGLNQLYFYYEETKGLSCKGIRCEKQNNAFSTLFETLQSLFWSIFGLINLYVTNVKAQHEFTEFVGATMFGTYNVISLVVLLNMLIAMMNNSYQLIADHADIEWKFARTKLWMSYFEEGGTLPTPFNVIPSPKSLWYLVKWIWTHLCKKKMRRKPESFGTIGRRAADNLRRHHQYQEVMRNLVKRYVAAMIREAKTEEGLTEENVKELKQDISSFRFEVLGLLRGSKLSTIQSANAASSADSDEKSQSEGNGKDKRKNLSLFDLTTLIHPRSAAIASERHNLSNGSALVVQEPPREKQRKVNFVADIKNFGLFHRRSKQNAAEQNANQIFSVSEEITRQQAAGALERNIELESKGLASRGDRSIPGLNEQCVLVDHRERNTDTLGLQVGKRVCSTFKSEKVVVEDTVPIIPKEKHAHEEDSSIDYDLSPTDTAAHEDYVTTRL
Consider `COC(=O)c1ccccc1NC(=O)c1cnn2cccnc12`, for which the “activation ratio” value is 23.9.

Consider `Cc1cc(Cl)ccc1OC(C)C(=O)Nc1ccccc1N1CCOCC1` (centres undefined), for which the “activation ratio” value was 57.2.

`CC(C(=O)c1ccc(Br)cc1)[n+]1cccc(NC(=O)c2ccccc2)c1` (centres undefined): the “activation ratio” value was 0.98.

In the case of `Cn1c(SCCOc2ccccc2F)nc2ccccc2c1=O`, the “activation ratio” value was 1.65.

For `O=C(CN1CCCN(S(=O)(=O)c2ccc(F)cc2)CC1)Nc1ccccc1Br`, the “activation ratio” value is 23.6.

Regarding `Cc1c(CCOC(=O)c2ccccc2)sc[n+]1CC(=O)c1ccc(Br)cc1`, the “activation ratio” value is 38.4.

For the compound `Cc1c(N2C(=O)/C(=C/c3ccccc3)SC2=S)c(=O)n(-c2ccccc2)n1C`, the “activation ratio” value was -1.99.

In the case of `CCOC(=O)Cc1csc(NC(=O)NC2(C(F)(F)F)Oc3cc(Cl)c(Cl)cc3O2)n1`, the “activation ratio” value is 24.6.

For the compound `CCCn1nc(C(=O)NC2CCCc3ccccc32)c2ccccc2c1=O` (centres undefined), the “activation ratio” value was -2.62.

On to `CCOC(=O)c1c(C)n(-c2ccc(C)cc2)c2ccc(OCC(O)CNCC3CCCO3)cc12` (centres undefined), for which the “activation ratio” value was 79.9.

`O=C(NCCCN1CCN(CCCNC(=O)c2cccc(Cl)c2)CC1)c1cccc(Cl)c1`: the “activation ratio” value is 0.64.

As to `COC(=O)[C@@]12CCCCN1[C@H](c1ccc(-c3ccc(C(C)=O)cc3)cc1)[C@@H]1C(=O)N(C)C(=O)[C@@H]12`, the “activation ratio” value is 0.77.

As for `Cc1ccc(CNC(=O)CSc2nc(=O)n3ccccc3n2)cc1`, the “activation ratio” value was -0.08.

For `CCCCCCc1cc2cc(-c3nnc(-c4ccccc4O)o3)c(=O)oc2cc1O`, the “activation ratio” value is 27.

As for `CCCCN(C)CCNC(=O)C1CCCN(S(=O)(=O)c2cccc3nsnc23)C1` (centres undefined), the “activation ratio” value is 9.

`Cc1cccc(NC(=O)CNC(=O)CN2C(=O)NC3(CCCCC3C)C2=O)c1C` (centres undefined): the “activation ratio” value is 1.6.

Turning to `CC(C)c1ccc(OCc2ccc(C(=O)N3CCCC3)o2)cc1`, the “activation ratio” value is 9.95.

With `COc1ccc(-n2cc(CNCc3cnc4ccccn34)c(-c3cccc(F)c3)n2)cc1`, the “activation ratio” value is 18.8.

Turning to `COc1ccc(CCN2C(=S)N(C)C(=O)C2CC(=O)Nc2ccc(F)cc2)cc1` (centres undefined), the “activation ratio” value is 1.42.

On to `CCOC(=O)C1=NNC(C(=O)c2ccc(Cl)cc2)C1c1ccc(OC)cc1` (centres undefined), for which the “activation ratio” value is -0.92.

For the compound `Cc1ccc(C(C)C)c(OCCCCN2CCNCC2)c1`, the “activation ratio” value is 16.3.

With `CCOC(=O)CSc1nc2ccccc2c(=O)n1C1CCCC1`, the “activation ratio” value is 0.21.

Turning to `Clc1ccc(Cl)c(OCCCCN2CCNCC2)c1`, the “activation ratio” value was 28.

For `COc1ccc(-c2cc(C(=O)N3CC(C)CC(C)C3)c3ccccc3n2)cc1` (centres undefined), the “activation ratio” value is -2.31.

In the case of `Cn1c(N2CCC(C(N)=O)CC2)nc2c1c(=O)n(Cc1ccc(Br)cc1)c(=O)n2C`, the “activation ratio” value was 2.92.

With `OC1(c2ccc(Cl)cc2)CN(c2ccccc2)C2=[N+]1CCS2` (centres undefined), the “activation ratio” value was 17.1.

Take `CCN(CCCNC(=O)CCCOc1cc(=O)n(C)c2ccccc12)Cc1ccccc1`: the “activation ratio” value was 6.84.

As for `O=C(NN/C(=N/S(=O)(=O)c1ccc(Cl)cc1)c1ccccc1)c1cccc(Cl)c1`, the “activation ratio” value was 4.91.

Take `CCn1c2ccc(F)cc2c2nnc(NN)nc21`: the “activation ratio” value is -0.78.

`CCN(CC)CCOCCOc1ccc(Cl)c2ccccc12`: the “activation ratio” value is 4.13.

For `O=C(NCCCN1CCCC1=O)c1ccc(CNS(=O)(=O)c2ccc(F)cc2)cc1`, the “activation ratio” value was 1.82.

On to `Cc1noc(C)c1COC(=O)[C@@H](NC(=O)c1ccccc1Cl)C(C)C`, for which the “activation ratio” value is 0.58.

Turning to `C/C=C/Cn1c(SCCCc2ccccc2)nc2c1c(=O)[nH]c(=O)n2C`, the “activation ratio” value is 2.49.

Turning to `O=[N+]([O-])c1ccc2c(c1)C=C1CCCCC1(N1CCCC1)O2` (centres undefined), the “activation ratio” value is 0.73.

Turning to `COc1ccc(CCn2c(=S)[nH]c3cc(C(=O)N4CCOCC4)ccc3c2=O)cc1OC`, the “activation ratio” value is 1.04.

Regarding `CN(C)CCCCOc1cccc(Br)c1`, the “activation ratio” value is 0.83.

Regarding `CC1=CC(=O)C(C(C)C)=C/C1=N/OS(=O)(=O)c1ccccc1`, the “activation ratio” value was 6.87.

On to `O=C1CC(NS(=O)(=O)c2cccs2)CN1c1ccccc1` (centres undefined), for which the “activation ratio” value was 9.98.

Regarding `OCCNCc1cc(Br)ccc1OCc1ccccc1`, the “activation ratio” value is 3.53.

Source of the values: PubChem BioAssay.
